The source of these data is PubChem BioAssay AID431 (Sanford-Burnham Center for Chemical Genomics, 2006).

The whole screen tested about 63,000 compounds, of which about 1,100 (1.7%) were called active. Shown is part of a subset that was picked to be rich in actives. Results with a measured potency or affinity are listed apart. Values without a mark were called inactive.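 Rule for the calls: active = compounds whose percent cytotoxicity in the single-dose primary screen, scaled between solvent and toxic-drug controls, exceeds 50; inactive = the rest.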

A short description of this assay: cytotoxicity in KRAS-transformed pancreatic duct cells, primary screen, cell-based, fluorescence, HTS (AID 431).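 Note: 0% = DMSO solvent wells and 100% = doxorubicin-treated wells.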 Particulars: HPDE-C7K KRASV12 cells, Alamar Blue viability, 48 h; at 10 µM; hits give high values.
As for `O=C(CC(c1ccco1)C1CCCCC1=O)c1ccco1` (stereo not given), the cytotoxicity was 14.2%.
Then `O=S(=O)(c1ccc(-c2ccccc2)cc1)N1CCOCC1`, with 3.5%.
Then `CC(=O)N1CCN(c2ccc(Nc3ncnc4c3oc3ccccc34)cc2)CC1`, with 19.3%; and `CCOCCN1CCN(c2c(C)c(C)nc3cc(-c4cc(OC)cc(OC)c4)nn23)CC1`, with 9.5%; and `COc1ccc(COC(=O)c2ccc(N3CCCC3=O)cc2)cc1F`, with 0.9%.
Under `COc1ccc(NC(=O)CSC2=C(C#N)C(c3ccco3)C3=C(CCCC3=O)N2)c(OC)c1` (stereo not given) stands -2.7%.
`N=c1n(CCN2CCCCC2)c2ccccc2n1CC(O)COc1ccccc1` (stereo not given): the cytotoxicity is 16%.
Under `O=C(Nc1ccc2oc(-c3ccccc3)nc2c1)c1cccnc1` stands 34.5%; under `O=C(Nc1nccs1)c1nc(-c2ccccc2)n(-c2ccccc2)n1`, 76.3% (active).
Under `CC1(C)Cc2c(sc3nc(SCC(=O)NCc4ccco4)n(-c4ccccc4)c(=O)c23)CS1` stands -9.9%; under `CCOC(=O)CSC1=C(C#N)C(c2ccccc2OC)CC(=O)N1` (stereo not given), 30.7%.
Under `COc1nc(Nc2nc3ccccc3c(=O)[nH]2)nc2ccc(C)cc12` stands 91.7% (active); under `O=C(CN(Cc1ccco1)C(=O)CNS(=O)(=O)c1ccc(F)cc1)NCc1ccc(F)cc1`, 1.2%.
As to `c1csc(-c2cnc3ccccc3n2)c1`, the cytotoxicity is 3.7%.
Then `CC1(C)NC(=O)N(CC(O)COc2ccccc2C(=O)N2CCCCC2)C1=O` (stereo not given), with -30.9%.
Under `CCOC(=O)c1[nH]c(C)c(C(=O)c2cc(F)ccc2F)c1C` stands 70.6% (active); under `CC(C)CCN1C(=O)c2ccc(C(=O)NCC3CCCO3)cc2C1=O` (stereo not given), -6.8%; under `COc1cc(OC)cc(-c2nnc(Nc3nc4c(F)cccc4s3)o2)c1`, 5.5%.
As to `Cc1[nH]c(=O)[nH]c1CN1CCCCC1`, the cytotoxicity is -10.3%.
Under `CSc1nnc([C@H](C)NC(=O)OC(C)(C)C)o1` stands -22.1%.
Under `COc1cccc(C(=O)Nc2nnc(-c3cccs3)o2)c1` stands 15.6%.
Then `CN(C)/C=C1\C(=O)c2ccc(N(C)C)nc2CC1c1ccccc1` (stereo not given), with 59.9% (active); and `CCc1nnc(NC(=O)CSc2nnc(-c3ccoc3C)n2-c2ccc(C)cc2)s1`, with -6.5%; and `COc1ccc(C(O)C(CN2CCOCC2)c2ccccc2)cc1F` (stereo not given), with -8.6%.
For the compound `CN(C)c1nc(SCCOC(=O)Nc2ccccc2)nc(N(C)C)n1`, the cytotoxicity was 16.1%.
Under `CCOc1ccccc1CN1CCN(S(C)(=O)=O)CC1` stands -4.6%.
For `COCCn1c(N)c(S(=O)(=O)c2cccs2)c2nc3ccccc3nc21`, the cytotoxicity is -1.6%.
Under `CC(=O)c1cc2c(cc1NS(=O)(=O)c1ccc3c(c1)OCCO3)OCO2` stands 37.2%.
Then `CCOC(=O)CN1C(=O)C(O)(CC(=O)c2ccco2)c2ccccc21` (stereo not given), with -77.9%; and `COc1cccc(C(=O)Nc2nnc(-c3ccc(F)cc3)o2)c1`, with 10.3%.
Then `CCOC(=O)c1sc2nc(NC(=O)C3CCCCC3)sc2c1C`, with 68.2% (active); and `COc1cc(-c2nnc(-c3ccc(S(=O)(=O)c4ccccc4)cc3)o2)cc(OC)c1OC`, with -1.1%.
With `COc1ccc(OC)c(-n2c(O)cnc2Nc2nc(C)cc(C)n2)c1`, the cytotoxicity was -6.2%.
On to `C=CCc1ccc(OCC(O)CN2CCCCC2C)c(OC)c1` (stereo not given), for which the cytotoxicity was 22.6%.
On to `O=C(Nc1sc2c(c1C(=O)O)CCCCC2)c1ccco1`, for which the cytotoxicity was 3.9%.
Under `N#Cc1ccc(NC(=O)Nc2ccc(Cl)cc2)cc1` stands 67.5% (active).
Under `COc1ccccc1N1CCN(C(=O)CCCCn2c(=O)[nH]c3ccsc3c2=O)CC1` stands 1.8%.
Under `N#Cc1c(N)oc(-c2ccccc2)c1-c1ccccc1` stands -9.5%; under `O=C(N1CCOCC1)N1CCN(c2ccccn2)CC1`, -19.2%.
Take `CCCOc1ccc2nc(NC(=O)OC)[nH]c2c1`: the cytotoxicity was 61.1% (active).
Then `O=C(c1ccc(F)cc1)C1CCN(CCn2c(=O)[nH]c3ccccc3c2=O)CC1`, with 5.6%.
Under `CCOC(=O)CC(=O)Nc1nnc(CC(C)C)s1` stands -10.3%; under `Cc1ccc(S(=O)(=O)Cc2ccc(C(=O)N3CCN(c4cc(C)ccc4C)CC3)o2)cc1`, 20.6%; under `Cc1cc(C(=O)OCC(=O)c2c(N)n(C)c(=O)n(C)c2=O)c(C)n1-c1ccccc1`, 1.3%.
Consider `COc1ccc(-c2nnc3sc(-c4c(OC)cccc4OC)nn23)cc1`, for which the cytotoxicity was 10.6%.
Then `CCC(C)Sc1nnc(Cc2cc(=O)[nH]c(=O)[nH]2)n1-c1ccc(F)cc1` (stereo not given), with -12.7%; and `Cc1nn2c(N3CCOCC3)c3c(nc2c1-c1ccccc1)CCCC3`, with 8.5%.
Then `Clc1ccc(NC2=NCCC2)cc1Cl`, with -1.4%; and `CC(=O)c1ccccc1OC(=O)c1ccco1`, with -0.8%; and `O=C1CC(c2cccc(Cl)c2)Cc2nc(N3CCN(c4ccccc4)CC3)ncc21` (stereo not given), with 61.6% (active).
On to `Nc1c(C(=O)NC2CCCC2)c2nc3ccccc3nc2n1N`, for which the cytotoxicity was 10.7%.
Under `CC(C)CCNC(=O)CN(C(=O)CCC(=O)Nc1ccccn1)c1ccc2c(c1)OCO2` stands -9.3%; under `Fc1ccc(-c2cc3nc(-c4ccccc4)cc(N4CCN(CCN5CCOCC5)CC4)n3n2)cc1`, 44.9%; under `CCc1ccc(-c2cn3nc(C)c(C)nc3n2)cc1`, -7.6%.
Under `CCCC(=O)NC(c1ccco1)c1cc(Cl)c2cccnc2c1O` (stereo not given) stands 59.2% (active); under `CC(C)OC(=O)CSc1nnc(-c2cnccn2)n1C`, -7.5%; under `CCn1c(Cc2ccc(OC)cc2)nnc1SCC(=O)Nc1nc2ccccc2s1`, -6.3%.
Then `COc1ccc2c(c1)c(=O)cc(C)n2CC(=O)NCc1ccco1`, with 6.1%; and `COc1ccc(OC)c(-c2cc(C(=O)N3CCCc4ccccc43)no2)c1`, with -6.9%; and `CCC1S/C(=C(\C#N)C(=O)NCc2ccco2)N(c2ccc(Br)cc2)C1=O` (stereo not given), with -5.6%.
Regarding `O/N=C1/CCCCc2sccc21`, the cytotoxicity is -23.7%.
As for `O=S(=O)(Nc1ccc2oc(-c3ccccc3)nc2c1)c1ccccc1`, the cytotoxicity was 15.5%.
`Cc1cccc(-c2nnc(NC(=O)c3ccc(Cl)cc3)o2)c1`: the cytotoxicity was 87.9% (active).
Then `Cc1ccc(C)c(Cn2c(=O)n(CCCC(=O)NCc3ccco3)c(=O)c3ccccc32)c1`, with 56.3% (active).
Then `CCn1cc(C(=O)N=c2sc3ccccc3n2C)c(=O)c2ccc(C)nc21`, with -2%.
Then `CCc1ccc(OCC(=O)NCc2ccco2)c(Br)c1`, with -5.8%; and `CC(C)Cn1c(SCC(=O)NC2CCCc3ccccc32)nc(O)cc1=O` (stereo not given), with -9.4%.
Take `CCOC(=O)C1CCCN(Cc2cc(OC)c(O)c(OC)c2)C1` (stereo not given): the cytotoxicity was -5.4%.
Under `O=C(Nc1ccc2oc(Cc3ccc(Cl)cc3)nc2c1)c1cccnc1` stands 58.3% (active).
Under `O=C(c1ccco1)N1CCN(c2c(-c3ccccc3)c3cc(Cl)ccc3[nH]c2=O)CC1` stands 81.6% (active); under `CCNc1nc(SCC(=O)OC)nc(N2CCOCC2)n1`, -13.2%.
Under `Nc1c(C(=O)NCCN2CCOCC2)c2nc3ccccc3nc2n1CCc1ccccc1` stands 18.1%; under `OC(CN1CCOCC1)CN(c1ccccc1)c1ccccc1` (stereo not given), -10.7%; under `O=S(=O)(c1ccc(N2CCOCC2)cc1)N1CCOCC1`, -6.3%.
Regarding `COc1ccc(C2CCCN2C(=O)Nc2ccc(F)cc2)cc1OC` (stereo not given), the cytotoxicity is -15.2%.
Then `N#Cc1ccc(-c2ccco2)nc1SCC(=O)c1ccc(Cl)cc1`, with 19.1%; and `c1ccc(Nc2ncnc3c2oc2ccccc23)cc1`, with -10%.
Then `Cc1nnc(NC(=O)Nc2cccc(Cl)c2)s1`, with 12.5%.
For `CCCC(=O)N1CCN(c2ccc(C(=O)c3ccc(OC)c(Br)c3)cc2F)CC1`, the cytotoxicity is 62.5% (active).
Under `CCCOc1c(OC)cccc1C1CC(=O)Nc2cc3c(cc21)OCO3` (stereo not given) stands 9.6%.
Under `O=C(Nc1nnc(-c2ccccc2Cl)o1)c1cccnc1` stands 28.8%; under `CCOC(=O)c1ccccc1NC(=O)CN1CCC(n2nnc3cc(F)ccc32)CC1`, 15.3%.
For `O=C(Nc1ccc2oc(-c3cccnc3)nc2c1)c1cccnc1`, the cytotoxicity was 3.2%.
Consider `CC1=C(C(=O)OC(C)C)C(c2cccs2)N2C(=O)CCSC2=N1` (stereo not given), for which the cytotoxicity is 10.1%.
Then `Cc1nc(NS(=O)(=O)c2cccs2)c2c3c(sc2n1)CCC3`, with 10.8%; and `COc1cc2c(cc1OC)C(c1cc(OC)c(OC)c(OC)c1)NCC2` (stereo not given), with 7.4%.
Consider `CCOC(=O)Cc1csc(NC(=O)CSc2ncnc3c2cnn3-c2ccccc2Cl)n1`, for which the cytotoxicity was 50% (active).
Under `CCOC(=O)c1ccc(NC(=O)CSc2nnc(-c3cccs3)n2CC)cc1` stands 0.1%; under `O=C(CN1C(=O)C2C3C=CC(C3)C2C1=O)N1CC(=O)N(CCc2ccccc2)C(=O)C1` (stereo not given), -4.4%; under `COc1cc(S(=O)(=O)N2CCN(c3ccccc3F)CC2)ccc1Cl`, 24%.
For the compound `CCOc1ccc(S(=O)(=O)Nc2cccnc2)cc1`, the cytotoxicity is 4.6%.
Under `CCOC(=O)CCc1c(C)n(CC)c2ncnn2c1=O` stands 2.5%; under `Nc1ccc(N2CCCCC2)cc1N1CCCCC1`, 34.3%.
Under `Cc1c(C(=O)OCC2CCCO2)[nH]c2c1C(=O)CC(c1ccc(N(C)C)cc1)C2` (stereo not given) stands 3.2%; under `CCNc1nc(NC(C)C)nc(N(C#N)CCOc2ccc(Cl)cc2Cl)n1`, 109% (active).
With `Cc1ccc(Cl)c(Nc2ccccc2C(=O)O)c1Cl`, the cytotoxicity is 67.9% (active).
Under `Cc1noc(C)c1CSc1nnc(-c2ccncc2)n1-c1cccc(Cl)c1C` stands -13.5%.
Consider `CCCCOc1ccccc1C1CC(=O)NC2=C1C(=O)CCC2` (stereo not given), for which the cytotoxicity was 60.3% (active).
Under `CCOc1ccc(C(=O)N2CCN=C2SC)cc1OCC` stands -3.5%.
Then `COc1ccc(-c2[nH]ncc2Oc2ccccc2OC)c(O)c1`, with 42.5%.
